Assay results reported in PubChem BioAssay (NCI).
The panel holds about 79,000 compounds, 15% with a hit somewhere; the sample as a whole holds those more often. Activity calls are given as the source filed them. No stated cut-off is given here; in the data, active means growth inhibition above about 70%; inactive means the rest.

What was measured:
[1] = NCI Yeast Anticancer Drug Screen. Data for the sgs1 strain (AID 173);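 further: 0% = growth of vehicle-only control cultures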; details: S. cerevisiae sgs1 mutant, hits give high values
Summary of the method: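 Read-out: yeast growth inhibition relative to vehicle controls, following compound exposure of a strain with a defined DNA repair/cell cycle alteration.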

[2] = NCI Yeast Anticancer Drug Screen. Data for the mlh1 rad18 strain (AID 175); details: S. cerevisiae mlh1 rad18 strain growth inhibition, hits give high values
Summary of the method: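 Yeast w/ defined DNA-repair lesions; compound exposure; growth vs vehicle controls → % inhibition.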

[3] = NCI Yeast Anticancer Drug Screen. Data for the rad18 strain (AID 177); details: S. cerevisiae rad18 mutant growth inhibition, hits give high values
Summary of the method: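 Readout: growth inhibition vs vehicle controls. Cells: genetically altered yeast strain, DNA repair defect.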

[4] = NCI Yeast Anticancer Drug Screen. Data for the rad52 strain (AID 147);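 further: 0% = growth of vehicle-treated control cultures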; details: S. cerevisiae rad52 mutant growth inhibition, hits give high values
Summary of the method: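 Read-out: growth inhibition versus vehicle-treated controls. Cells were a DNA repair-deficient yeast strain treated with compounds.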

[5] = NCI Yeast Anticancer Drug Screen. Data for the wt1 strain (AID 149);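 further: 0% = growth of vehicle-treated wt1 cultures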; details: S. cerevisiae wt1 strain (SPY 50644) growth inhibition, hits give high values
Summary of the method: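 Each compound is tested on wt1 yeast and the loss of growth versus vehicle gives the inhibition value.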

[6] = NCI Yeast Anticancer Drug Screen. Data for the rad50EPP+ strain (AID 151);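 further: 0% = growth of vehicle-treated control cultures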; details: S. cerevisiae rad50 mutant strain, hits give high values
Summary of the method: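 Growth inhibition read against vehicle controls in rad50EPP+ yeast, a strain altered in DNA damage repair, after compound exposure.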

[7] = NCI Yeast Anticancer Drug Screen. Data for the rad50 strain (AID 155);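 further: 0% = growth of vehicle-only cultures of the same strain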; details: S. cerevisiae rad50 strain growth inhibition, hits give high values
Summary of the method: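 Vehicle-treated cultures provide the reference for the growth inhibition reported for compound-exposed, repair-deficient yeast.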

[8] = NCI Yeast Anticancer Drug Screen. Data for the rad14 strain (AID 159);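 further: 0% = growth of vehicle-treated control cultures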; details: S. cerevisiae rad14 strain growth inhibition, hits give high values
Summary of the method: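 Inhibition of growth is reported for a repair-deficient yeast mutant following compound treatment, calculated relative to cultures that received vehicle.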

[9] = NCI Yeast Anticancer Drug Screen. Data for the sgs1 mgt1 strain (AID 161);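 further: 0% = growth of cultures given vehicle only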; details: S. cerevisiae sgs1 mgt1 strain, hits give high values
Summary of the method: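 Test agents were incubated with a DNA-repair-mutant yeast strain. Growth was then read and compared against vehicle-treated controls.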

[10] = NCI Yeast Anticancer Drug Screen. Data for the CLN2oe strain (AID 163);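 further: 0% = growth of vehicle-only control cultures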; details: S. cerevisiae CLN2oe strain, hits give high values
Summary of the method: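 Read-out: yeast growth inhibition, expressed relative to vehicle-only controls. The strain bears an engineered cell-cycle alteration.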

[11] = NCI Yeast Anticancer Drug Screen. Data for the cln2 rad14 strain (AID 165);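 further: 0% = growth equal to vehicle treated cultures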; details: S. cerevisiae cln2 rad14 strain, hits give high values
Summary of the method: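 cln2 rad14 yeast strain; compound exposure; growth inhibition read vs vehicle controls.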

[12] = NCI Yeast Anticancer Drug Screen. Data for the bub3 strain (AID 167); details: S. cerevisiae bub3 mutant strain, hits give high values
Summary of the method: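 Mutant yeast screening strain plus compound; vehicle-treated cultures serve as the 0% inhibition reference.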

[13] = NCI Yeast Anticancer Drug Screen. Data for the wt2 strain (AID 169); details: S. cerevisiae wt2 strain growth inhibition, hits give high values
Summary of the method: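 Read-out: growth inhibition versus vehicle-treated control cultures after compound exposure of the yeast strain.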

[14] = NCI Yeast Anticancer Drug Screen. Data for the mgt1 strain (AID 153); details: S. cerevisiae mgt1 mutant growth inhibition, hits give high values
Summary of the method: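 mgt1 yeast grown with test compound; read-out is growth inhibition versus vehicle-treated cultures.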

[15] = NCI Yeast Anticancer Drug Screen. Data for the mec2-1 strain (AID 157); details: S. cerevisiae mec2-1 strain, hits give high values
Summary of the method: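 Yeast mec2-1 mutant treated with compound. Readout: growth inhibition vs vehicle controls.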

[16] = NCI Yeast Anticancer Drug Screen. Data for the mlh1 strain (AID 171);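 further: 0% = growth of vehicle-treated control cultures of the same strain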; details: S. cerevisiae mlh1 strain growth inhibition, hits give high values
Summary of the method: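 Read-out: growth inhibition versus vehicle controls. Strain: engineered yeast with a defined DNA repair or cell cycle defect, compound-treated.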

[17] = at 5.0 µM (retest, dose inferred, filed as 0.5)
[18] = at 50.0 µM (retest, dose inferred, filed as 5.0)

Measured: growth inhibition

Cc1ccc(Nc2n[nH]c(=S)s2)cc1
inactive: [1]; at 33.0 µM 41% | [2]; [17] 36% | [2]; [18] 60% | [3]; at 1.2 µM -17% | [3]; at 3.7 µM -10% | [3]; at 11.0 µM 0%
active: [1]; at 100.0 µM 88% | [2]; at 50.0 µM 85.7% | [3]; at 33.0 µM 80% | [3]; at 100.0 µM 94%

Nc1nc2c(c(=O)[nH]1)NC(CCNc1ccc(C(=O)O)cc1)CN2 (configuration not stated)
inactive: [4]; at 1.2 µM -2% | [4]; at 3.7 µM 1% | [4]; at 11.0 µM -5% | [4]; at 33.0 µM 2% | [4]; at 100.0 µM -5% | [5]; at 1.2 µM 1% | [5]; at 3.7 µM 1% | [5]; at 11.0 µM 2% | [5]; at 33.0 µM 1% | [5]; at 100.0 µM -1% | [6]; at 1.2 µM -3% | [6]; at 3.7 µM -4% | [6]; at 11.0 µM -3% | [6]; at 33.0 µM -2% | [6]; at 100.0 µM -5% | [7]; at 1.2 µM -3% | [7]; at 3.7 µM 2% | [7]; [17] 14% | [7]; at 11.0 µM -5% | [7]; at 33.0 µM -4% | [7]; [18] 12% | [7]; at 50.0 µM -12.1% | [7]; at 100.0 µM -1% | [8]; at 1.2 µM 0% | [8]; at 3.7 µM -6% | [8]; at 11.0 µM 2% | [8]; at 33.0 µM 3% | [8]; at 100.0 µM 6% | [9]; [17] 11% | [9]; [18] -2% | [9]; at 50.0 µM -0.75% | [10]; at 1.2 µM -2% | [10]; at 3.7 µM -3% | [10]; at 11.0 µM -3% | [10]; at 33.0 µM 1% | [10]; at 100.0 µM 2% | [11]; [17] 31% | [11]; [18] 39% | [11]; at 50.0 µM 2.45% | [12]; at 1.2 µM 2% | [12]; at 3.7 µM 2% | [12]; [17] -13% | [12]; at 11.0 µM 0% | [12]; at 33.0 µM -1% | [12]; [18] 6% | [12]; at 50.0 µM 6.15% | [12]; at 100.0 µM 24% | [13]; at 1.2 µM 0% | [13]; at 3.7 µM 2% | [13]; at 11.0 µM 1% | [13]; at 33.0 µM 0% | [13]; at 100.0 µM 3% | [1]; at 1.2 µM -2% | [1]; at 3.7 µM -3% | [1]; at 11.0 µM -4% | [1]; at 33.0 µM -6% | [1]; at 100.0 µM -3% | [2]; [17] 8% | [2]; [18] 28% | [2]; at 50.0 µM 4.25% | [3]; at 1.2 µM -3% | [3]; at 3.7 µM -5% | [3]; at 11.0 µM -10% | [3]; at 33.0 µM -22% | [3]; at 100.0 µM -29%

CC1CCC2(C(=O)O)CCC3(C)C(=CCC4C5(C)CC(O)C(O)C(C)(CO)C5C(O)CC43C)C2C1C (configuration not stated)
active: [4]; at 100.0 µM 81% | [5]; at 100.0 µM 80% | [7]; [18] 88% | [7]; at 50.0 µM 76.9% | [15]; [18] 90% | [15]; at 50.0 µM 82.3% | [15]; at 100.0 µM 75% | [8]; at 100.0 µM 85% | [9]; [18] 70% | [9]; at 50.0 µM 78.7% | [10]; at 100.0 µM 78% | [11]; [18] 77% | [13]; at 100.0 µM 96% | [16]; at 100.0 µM 95% | [1]; at 100.0 µM 95% | [3]; at 100.0 µM 87%
inactive: [4]; at 1.2 µM -23% | [4]; at 3.7 µM -25% | [4]; at 11.0 µM -28% | [4]; at 33.0 µM -15% | [5]; at 1.2 µM -17% | [5]; at 3.7 µM -20% | [5]; at 11.0 µM -17% | [5]; at 33.0 µM -3% | [14]; at 1.2 µM -34% | [14]; at 3.7 µM -34% | [14]; at 11.0 µM -32% | [14]; at 33.0 µM -36% | [14]; at 100.0 µM 47% | [7]; at 1.2 µM 13% | [7]; at 3.7 µM -20% | [7]; [17] 54% | [7]; at 11.0 µM -20% | [7]; at 33.0 µM -28% | [7]; at 100.0 µM 63% | [15]; at 1.2 µM -15% | [15]; at 3.7 µM -6% | [15]; [17] -1% | [15]; at 11.0 µM -17% | [15]; at 33.0 µM -15% | [8]; at 1.2 µM -13% | [8]; at 3.7 µM -13% | [8]; at 11.0 µM -4% | [8]; at 33.0 µM 6% | [9]; [17] 16% | [10]; at 1.2 µM -6% | [10]; at 3.7 µM -4% | [10]; at 11.0 µM 3% | [10]; at 33.0 µM 7% | [11]; [17] 20% | [11]; at 50.0 µM 39.1% | [13]; at 1.2 µM -2% | [13]; at 3.7 µM -2% | [13]; at 11.0 µM -1% | [13]; at 33.0 µM 21% | [16]; at 1.2 µM -29% | [16]; at 3.7 µM -8% | [16]; at 11.0 µM -20% | [16]; at 33.0 µM -2% | [1]; at 1.2 µM -4% | [1]; at 3.7 µM 9% | [1]; at 11.0 µM -10% | [1]; at 33.0 µM -17% | [3]; at 1.2 µM -43% | [3]; at 3.7 µM -47% | [3]; at 11.0 µM -42% | [3]; at 33.0 µM -61%
